TDP1 cell CPT – growth inhibition of DT40 Tdp1-/-;hTDP1 cells with camptothecin (screen for TDP1 inhibitors). Potency, µM (highest dose often 46.2 µM), without a hit: top-dose activity change, negative = growth inhibition, actives largely listed as inhibitors. 420,000 tested, 12% active. chicken DT40 Tdp1-/-;hTDP1 cells + 20 nM CPT, ATP luminescence, 48 h. AID 686979; note: nearly all actives have a fitted effect of over 55% in size
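Cell growth measured by CellTiter-Glo luminescence after a minimum 48 h, 37 C compound exposure with 20 nM CPT in Tdp1-knockout DT40 cells stably expressing hTDP1, seeded 400/well; qHTS titration format.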
TDP1 block – TDP1 (human) enzyme inhibition. Potency, µM (series often up to 130 µM), without a hit: at the highest dose activity change, negative = inhibition, most hits filed as inhibitors. recombinant TDP1, AlphaScreen DNA substrate cleavage. AID 485290. 350,000 tested, 0.28% active; note: nearly all actives have a fitted effect of over 40% in size
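Tdp1 1 nM final; 15 min RT w/ cpd; substrate 15 nM, 5 min; beads 10 ug/ml, 10 min; AlphaScreen read. Neg ctrl: no enzyme.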
VP16 counter – counter-screen for ROR gamma inhibitors: Gal4-VP16 reporter | Drosophila S2 Gal4-VP16 UAS-luciferase, luminescence, 20 h | 310,000 tested, 3.5% active | Potency, µM (highest dose often 53.6 µM), without a hit: top-dose activity, negative = inhibition, hits mostly inhibitors | AID 2546;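 note: Gal4-VP16 expression switched on by copper sulfate through the metallothionein promoter; nearly all actives have a fitted effect of over 50% in size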
RORg inh – inhibitors of mouse ROR gamma transcriptional activity. Drosophila S2 Gal4-RORgamma UAS-luciferase reporter, 20 h. Potency, µM (series often up to 53.6 µM), without a hit: at the highest dose activity change, negative = inhibition, hits mostly inhibitors. 310,000 tested, 5.4% active. AID 2551; note: nearly all actives have a fitted effect of over 60% in size
Target sequence (P51450 whole entry, looked up, the tested form may be a part): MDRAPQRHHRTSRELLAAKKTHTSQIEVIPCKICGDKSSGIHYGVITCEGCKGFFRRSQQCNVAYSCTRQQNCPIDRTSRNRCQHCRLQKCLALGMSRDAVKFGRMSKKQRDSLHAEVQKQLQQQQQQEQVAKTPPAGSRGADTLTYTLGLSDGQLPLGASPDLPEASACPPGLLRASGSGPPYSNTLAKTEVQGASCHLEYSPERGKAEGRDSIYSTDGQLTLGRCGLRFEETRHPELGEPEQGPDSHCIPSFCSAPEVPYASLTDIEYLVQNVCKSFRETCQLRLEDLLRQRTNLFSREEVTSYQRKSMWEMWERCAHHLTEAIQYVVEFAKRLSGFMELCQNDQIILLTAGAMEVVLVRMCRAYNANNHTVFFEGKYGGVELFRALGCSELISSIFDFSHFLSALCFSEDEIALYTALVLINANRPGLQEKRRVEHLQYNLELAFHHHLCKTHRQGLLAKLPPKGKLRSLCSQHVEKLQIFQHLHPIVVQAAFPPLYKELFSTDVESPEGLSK
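ROR gamma transcriptional activity was tracked as Gal4-UAS luciferase output in stably transfected Drosophila Schneider cells, with compound added 1 hr before 700 uM copper sulfate induction and a 20 hr ambient-temperature incubation.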
DT40 TDP1 no CPT – qHTS for Inhibitors of human tyrosyl-DNA phosphodiesterase 1 (TDP1): qHTS in cells in absence of CPT | Potency, µM (series often up to 46.2 µM), for inactives: at the highest dose activity change, negative = growth inhibition, hits mostly inhibitors | AID 686978, 2013 | DT40 Tdp1-/- hTDP1 cells, no CPT, ATP luminescence, 48 h | 420,000 tested, 15% active; note: nearly all actives have a fitted effect of over 55% in size
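Stably hTDP1-transfected Tdp1-null chicken DT40 cells were treated with library compounds minus camptothecin and grown for at least 48 hr at 37 °C, after which cellular ATP was quantified by luminescence.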
Active calls of the source: *; u = inconclusive; x = no result shown; [ ] = remark or other dose. In the library only some 19% were active in any assay of this set; here they are far more common. Calls come from the whole dose curve; as a rule, active = well fitted curve in the direction sought with a large enough effect; inconclusive = small, poorly fitted or top-dose-only effect, or another doubt; inactive = no such curve, though single readings can be large; an effect the other way counts as inactive or inconclusive. % is set by controls: 0 for no effect and ±100 for the full control effect; potency is the fitted concentration of half-maximal effect.

SMILES	TDP1 cell CPT	TDP1 block	VP16 counter	RORg inh	DT40 TDP1 no CPT
COc1ccc(/C=C(\C#N)C(=O)OCC(=O)NC(C)c2ccccc2)cc1 (stereo not given)	33%	4%	0%	-4%	0%
COc1cc(CNc2ccc(N3CCOCC3)cc2)ccc1OCC(=O)NC(C)(C)C	u	x	24%	u	u
CC(C)(C)C(=O)Cn1c(=N)n(Cc2ccccc2)c2ccccc21	21µM*	9%	-9%	u	15µM*
CC(=O)c1ccc(N(C(=O)Cc2c[nH]c3ccccc23)C(C(=O)NC2CCCCC2)c2cccs2)cc1 (stereo not given)	u	11%	10%	23%	-24%
CC(C)OCCCNc1ncnc2c1[nH]c1ccccc12	8.9µM*	1%	x	-1%[0.365 µM]	14µM*
O=C(/C=C/c1ccc(F)cc1)NC(=S)Nc1ccccc1	u	x	10µM*	7.9µM*	21µM*
COc1cc(/C=C\C(=O)N2CCC=CC2=O)cc(OC)c1OC	x	12%[21 µM]	5µM*	5µM*	x
Cc1cc(/C=N/NC(=O)c2ccsc2)c(C)n1-c1cnccn1	-10%	8%	6%[10 µM]	-39%	-8%
CN1CCC(N(C)S(=O)(=O)c2ccc(Cl)cc2)CC1	-1%	x	0%	-34%[1.91 µM]	18%
O=C(NC(Cc1ccc(F)cc1)C(=O)O)c1ccccc1 (stereo not given)	3%	2%	7%	-18%	-7%
CNC(=S)NNc1ccccc1[N+](=O)[O-]	-1%	9%	6%	16µM*	-18%
Cc1c(NC(=O)Nc2cc(Cl)ccc2Cl)c(=O)n(-c2ccccc2)n1C	1%	3%	3%	18%	-4%
CC(C)N(C(=O)CSc1cn(CC(=O)N2CCCCCC2)c2ccccc12)C(C)C	u	0%	x	x	18µM*
COc1ccc(Sc2ccc(NC(=O)c3ccccc3Cl)cc2C#N)cc1	u	-2%	3%	u	13µM*
COc1cccc(N2CCN(Cc3nnc(-c4ccc5c(c4)OCO5)o3)CC2)c1	1%	-2%	x	x	-27%
COc1ccc(COC(=O)c2cc([N+](=O)[O-])ccc2N2CCOCC2)cc1F	0.023µM*	13%	x	x	0.012µM*
CCCc1[nH]n(-c2ccc(F)cc2)c(=O)c1C=NCC1CCCO1 (stereo not given)	10%	x	-8%	-2%	0%
Cn1c(=O)[nH]c(=O)c2c1nc(N(CCO)Cc1ccccc1)n2CCCc1ccccc1	26µM*	4%	9%	18%	u
O=C(NCc1cccnc1)C1CCCN(S(=O)(=O)c2cccc3nsnc23)C1 (stereo not given)	-12%	5%	9%	-4%	-21%
C[C@H](NC(=O)[C@@H](N)Cc1ccc(O)cc1)C(=O)NCC(=O)N[C@H]1CSSC[C@@H](C(=O)O)NC(=O)[C@H](CO)NC(=O)[C@H]([C@@H](C)O)NC(=O)[C@H](Cc2ccccc2)NC(=O)[C@H]([C@@H](C)O)NC(=O)[C@H](CCCCN)NC(=O)[C@H](Cc2c[nH]c3ccccc23)NC(=O)[C@H](Cc2ccccc2)NC(=O)[C@H](Cc2ccccc2)NC(=O)[C@H](CC(N)=O)NC(=O)[C@H](CCCCN)NC1=O	x	10%	-6%	2%	x
Cc1ccccc1-c1cc(C(=O)NCc2cccc(C(F)(F)F)c2)nn1CC1CC(c2cccc([N+](=O)[O-])c2)=NO1 (stereo not given)	u	1%	x	x	23µM*
CC(=O)c1ccc(OCCCC(=O)Nc2cccc(S(=O)(=O)N3CCCCCC3)c2)cc1	u	2%	x	x	u
Cc1c(C(=O)N(C)CC2CCCN(C)C2)cnn1-c1nccc(-c2ccco2)n1 (stereo not given)	3%	x	x	x	1%
CCn1cc(C(=O)NCc2ccccc2)c(=O)c2cc(F)c(N3CCN(C(=O)c4ccco4)CC3)cc21	10µM*	10%	-18%	22%	9.2µM*
O=[N+]([O-])c1ccc(NC(=S)N2CCc3ccccc32)cc1	-15%	9%	u	13µM*	-11%
SMILES	TDP1 cell CPT	TDP1 block	VP16 counter	RORg inh	DT40 TDP1 no CPT
COC(=O)Cn1cnc2sc(C)c(S(=O)(=O)N3CCN(c4ccccc4OC)CC3)c2c1=O	-12%	6%	-3%	3%	3%
CC(C)(C)OC(=O)CC[C@@H](C(=O)NCCCCCCCCCCC(=O)N1CCN(C(=O)OC(C)(C)C)CC1)n1cc(CCCCCNC(=O)OC(C)(C)C)nn1	5.8µM*	-2%	x	x	4.1µM*
CCN(CC)c1ccc(NC(=O)CCCN2C(=O)C(c3ccccc3)Oc3cccnc32)c(C)c1 (stereo not given)	18µM*	-8%	x	x	10µM*
COc1ccc(NC(=O)c2ccc(NC(=O)C(C)C)cc2)c([N+](=O)[O-])c1	-4%	0%	0%	6%	2%
CCOC(=O)C1=C(C)NC(=O)NC1c1cn(-c2ccccc2)nc1-c1ccc(OC(C)C)cc1 (stereo not given)	u	x	x	x	16µM*
O=C(CCNC(=O)c1ccc(Br)cc1)NCc1ccccn1	-2%	0%	x	x	-7%
Cc1ccc(N/N=C/c2ccc3c(c2)OCCO3)cc1Cl	-22%	-1%	-9%	u	-23%
CCCNC(=O)Nc1nc2ccccc2s1	-25%	x	-4%	-35%	4%
CCc1ccc(NC(=O)CC2C(=O)N(c3ccc(Cl)cc3)C(=O)N2Cc2ccco2)cc1 (stereo not given)	21µM*	6%	x	x	u
COc1ccc(N(C(=O)c2ccccc2)S(=O)(=O)c2cccs2)cc1	u	-14%	-15%[10 µM]	-28%	21µM*
Cn1c(=O)c2cc(C(=O)N3CCN(c4cccc(C(F)(F)F)c4)CC3)sc2c2ccccc21	u	5%	x	x	3.7µM*
Cc1cc(C)cc(-n2c(=O)c3ccccc3n(CC(=O)NCC3CCCO3)c2=O)c1 (stereo not given)	-18%	3%	-13%	-15%	-10%
CCOC(=O)c1nc(Nc2ccccc2)c2ccccc2n1	u	1%	10%	6%	u
O=C(Oc1cccc2cccnc12)c1ccc2c(c1)OCCO2	0.65µM*	2%	2µM*	1.6µM*	1µM*
Cc1ccc(NC(=O)c2csc(-c3ccccc3)c2C)cc1	u	7%	2µM*	2µM*	u
Cc1ccc(OCC(O)CN2CCN(CC(O)COC(C)C)CC2)c(C(C)(C)C)c1 (stereo not given)	u	5%	4%	10%	u
Cc1ccc(-n2ncc(C(=O)NC3CC3)c2C2CCN(C(=O)OC(C)(C)C)CC2)cc1	-18%	1%	5%	8%	-3%
C/C(=C\C(=O)c1ccc(C)cc1)Nc1ccc(N2CCOCC2)cc1	x	4%	3%	-3%	x
Cc1cc(C)c(C#N)c(SCC(=O)Nc2ccc(S(=O)(=O)Nc3onc(C)c3C)cc2)n1	1%	3%	0%	9%	9%
S=C(Nc1ccccc1Cl)NC1CCC(NC(=S)Nc2ccccc2Cl)CC1 (stereo not given)	-29%	x	0%	-31%	-23%
CCOC(=O)c1scc(-c2ccc(C)cc2)c1S(=O)(=O)Nc1cccc(CC)c1	12µM*	-3%	x	x	13µM*
CCCN(CC1CC1)C(=O)CSc1nnc(-c2ccco2)n1N	x	5%	9%	34%	x
O=C(Nc1ccccc1-c1ccccc1)c1ccccc1	-13%	x	-14%	6%	-19%
O=C(Cn1ncc2c(=O)oc3ccccc3c21)NCC1COc2ccccc2O1 (stereo not given)	u	-1%	-9%	-17%	-20%
CCc1ccccc1NC(=O)N1CCN(c2nnc(C)c3c(C)n(-c4ccccc4)nc23)CC1	u	-3%	x	x	21µM*
CCn1cc(C(=O)N2CCN(c3cc(C)ccc3C)CC2)c(=O)c2cc(S(=O)(=O)N3CCOCC3)ccc21	-15%	2%	x	x	u
Cc1oc(-c2cccc(C(F)(F)F)c2)nc1CN1CCC[C@H]1CO	-24%	-2%	0%	11%	-9%
Cc1cc(NCc2ccc(Cl)cc2)n2cnnc2n1	21µM*	2%	x	x	8.2µM*

Assay outcomes from PubChem.
